# D1 antagonist = antagonists of human D1 dopamine receptor; 360,000 tested, 3.2% active; P21728; HEK293 TREx D1 cells, calcium flux, dopamine EC80; hits give low values; activity change, negative = inhibition, % at 10 µM; in the data active = activity change below about -30%; also: % is scaled to controls: 0 for no effect and ±100 for the full control effect
#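 HEK293 T-REx cells expressing inducible, force-coupled D1 receptor; no-wash Ca dye, 30–90 min RT. Cmpd → 180 s read at 1 Hz → EC80 DA → 180 s read.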
# BCR signal inh = chronic active BCR signaling inhibition; ABC-DLBCL IkBa-CBG/CBR reporter, luminescence ratio, 4 h; Potency, µM (highest dose often 46.1 µM), for inactives: top-dose activity change, negative = inhibition, hits mostly inhibitors; 340,000 tested, 0.05% active; AID 493014; active = well fitted inhibition curve with a large enough effect in the signal ratio, with a control signal flat, not every such curve was filed as active; inconclusive = small, poorly fitted or top-dose-only effect, or effect the other way, or a change in a side signal; the % refers to the signal ratio;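 also: potency is read from the fitted curve at half-maximal effect; plate controls were basal doxycycline-induced cells for no effect and cells given 10 µM MG132 for full effect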
#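 Doxycycline induced both beetle luciferases in TMD8 lymphoma cells; IKK-driven degradation limits the IkappaBalpha-fused green signal, while red luminescence normalises for cell number and nonspecific effects. Compounds tested up to 46 uM, 4 hrs.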
# DRD3 antagonist = D3 dopamine receptor (human) antagonism; D3R cells, DiscoveRx beta-arrestin luminescence, antagonist mode; hits give low values; max response, negative = inhibition, %; 360,000 tested, 2.5% active; in the data active = max response below about -50%; inconclusive = no clear call, values can overlap the other calls; also: % is scaled to controls: 0 for no effect and ±100 for the full control effect
# Target sequence (P35462 whole entry, looked up): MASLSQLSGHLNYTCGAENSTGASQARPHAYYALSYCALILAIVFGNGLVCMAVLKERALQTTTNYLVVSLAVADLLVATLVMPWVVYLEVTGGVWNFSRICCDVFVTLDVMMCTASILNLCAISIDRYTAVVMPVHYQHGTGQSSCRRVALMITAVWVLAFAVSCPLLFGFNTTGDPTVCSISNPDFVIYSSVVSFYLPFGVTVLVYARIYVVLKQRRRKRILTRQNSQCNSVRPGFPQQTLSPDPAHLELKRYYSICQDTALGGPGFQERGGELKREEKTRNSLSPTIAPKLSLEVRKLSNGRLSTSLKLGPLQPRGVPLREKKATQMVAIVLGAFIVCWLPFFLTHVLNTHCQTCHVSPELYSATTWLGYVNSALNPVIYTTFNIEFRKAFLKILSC
#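 Cells plated overnight at 1500 cells/well, then exposed to library compounds with dopamine controls for 90 minutes at 37 degrees C. DiscoveRx reagent added for 30–60 minutes at room temperature; luminescence read, quantitative HTS format.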
# DRD3 agonist = activates the human D3 dopamine receptor; P35462; D3R DiscoveRx beta-arrestin cells, luminescence, 90 min; max activation, %; 410,000 tested, 0.58% active; AID 652048; in the data active = max activation above about 30%; also: 0% is about no effect
#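 Agonist-mode cell screen: cells plated at 1500/well and incubated overnight at 37 °C, then exposed to library compounds for 90 min at 37 °C. Detection reagent was added for 30–60 min at room temperature, and luminescence was read.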
# D1 PAM = potentiators of human D1 dopamine receptor; HEK293 TREx D1 cells, calcium flux, dopamine EC20 potentiation; 360,000 tested, 0.036% active; AID 504651; potentiation, % at 10 µM; in the data active = potentiation above about 30%; also: 0% is about no effect
# D1 agonist = human D1 receptor agonism | HEK293 T-REx D1 cells, calcium flux, agonist mode | P21728 | activation, % at 2 µM | 360,000 tested, 1% active; in the data active = activation above about 30%; also: 0% is about no effect
#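 Tetracycline-induced HEK293 TREx D1 cells, force-coupled to calcium signalling, were dye-loaded with a no-wash calcium kit. Compound was pin-added after a 10 s baseline. Fluorescence was read kinetically at 1 cycle/s for 180 s, with calcium rises flagged as agonism.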
# The depositor's hits bear a star; u = inconclusive; x = no result shown; ! = repeats disagree. Rows were chosen to be rich in hits. Some 6% of all compounds tested hit in one or more screens of this group.
SMILES,D1 antagonist,BCR signal inh,DRD3 antagonist,DRD3 agonist,D1 PAM,D1 agonist
S=C(N/N=C/c1ccc(Cl)cc1)N1CCOCC1,-37*,7%,15,8,-9,1
COc1cccc(N=Nc2c(N)[nH]n3c(=O)cc(-c4ccccc4)nc23)c1,-40*,u,-17,0,-5,2
Cc1ccc(C(=O)Nc2ccc(C)c(S(=O)(=O)N3CCOCC3)c2)c(C)c1,-42*,-12%,4,-3,-12,6
CC(C)N(Cc1nc(-c2ccc(Cl)cc2)no1)C(=O)c1cccs1,-12,u,17,0,-9,7
O=[N+]([O-])c1ccc(/C=N/n2c(COc3ccccc3)n[nH]c2=S)cc1,-12,12%,-90*,-3,0,0
Cc1ccc(S(=O)(=O)N2C[C@H]3C(=O)C[C@@H](c4ccccc4)N(S(=O)(=O)c4ccccc4)[C@H]3C[C@H]2c2ccccc2)cc1,x,x,10,8,x,x
Cc1ccc(C)c(-c2nn(CC(=O)Nc3cc(F)ccc3F)c(=O)c3c2CCCC3)c1,9,x,x,6,5,0
O=C(CCc1ccccc1)NC(NC(=S)Nc1ccc(Cl)cc1)C(Cl)(Cl)Cl (stereo not given),-36*,-21%,u,-6,-6,9
Cc1c(C(=O)NCCN(C)C)oc2c1-c1nn(Cc3ccccc3Cl)cc1CC2,-7,x,x,-5,0,0
O=C1CCCC(O)=C1C(C#Cc1ccccc1)C1=C(O)CCCC1=O,-11,u,-61*,-5,-4,-2
COCCNC(=O)/C(C#N)=C/c1cccc(/C=C(\C#N)C(=O)NCCOC)c1,1,15µM*,-11,9,0,1
Cc1ccc(OCCNc2cc(N3CCN(CCO)CC3)ccc2[N+](=O)[O-])cc1C,7,u,-56*,-9,-8,7
COc1ccccc1Nc1nc(-c2ccc(F)cc2)c2c(n1)-c1ccccc1OC2,10,x,x,-6,-5,3
COc1ccc2ccccc2c1CN1CCN(C)CC1,22,-1%,-82*,-9,-6,4
CCOc1ccccc1CNC(=O)c1ccc2nc(CCc3ccccc3)oc2c1,-7,x,x,7,-3,14
Cc1ccc(OCCCCn2c(CCNC(=O)C(C)(C)C)nc3ccccc32)cc1,2,x,x,9,6,1
CCOC(=O)CC(NS(=O)(=O)c1ccc2[nH]c3c(c2c1)CCCC3)c1ccccc1Cl (stereo not given),12,u,x,7,-6,0
CC(C)c1ccc(OCC(O)CN2CCN(c3ccccc3)CC2)cc1 (stereo not given),-11,-1%,u,45*,-6,14
CNCCCCOc1ccc(C(C)(C)C)cc1Cl,10,u,-50*,-17,0,27
COc1ccc(C(C)(NC(C)=O)c2nc(-c3ccncc3)cs2)cc1 (stereo not given),x,x,9,9,x,x
Cc1cccc(OCCn2cc(/C=N/NC(=O)c3ccncc3)c3ccccc32)c1,-15,-15%,24,11,0,-1
COc1cccc(N2C(=O)C(CC(=O)Nc3cccc(F)c3)N(C(C)C)C2=O)c1 (stereo not given),3,x,x,-6,-2,1
CCc1ccc(Sc2cc(C(=O)NCc3ccccc3OC)c3ccccc3n2)cc1,-6,u,x,5,-2,5
COc1ccc(CCN(C)C2CCCN(C(=O)c3sccc3C)C2)cc1OC (stereo not given),0,-3%,-64*,-11,3,1
CCCSCCCNC(=O)c1ccc2nc(Cc3ccccc3)oc2c1,0,x,x,-7,3,6
SMILES,D1 antagonist,BCR signal inh,DRD3 antagonist,DRD3 agonist,D1 PAM,D1 agonist
CCCCOc1ccc(C2C(=O)N(C3CCCCC3)CC(=O)N2CCCC)cc1 (stereo not given),-12,0%,x,-7,0,0
COc1ccc(SCC(=O)Nc2ccc(N3CCN(C)CC3)c(F)c2)cc1,3,-8%,-56*,-15,-25,4
CCOC(=O)CC(NC(=O)C(CC)c1ccccc1)c1ccccc1Cl (stereo not given),1,-7%,0,-11,-1,0
CCC1(c2ccccc2)NC(=O)N(CC(=O)Nc2ccccc2N2CCCCC2)C1=O (stereo not given),0,6%,3,11,12,19
CCOC(=O)c1c(C)oc2nc(C)nc(N3CCN(c4ccc(C(C)=O)cc4)CC3)c12,6,x,x,3,-2,5
CCc1ccc(-c2cn3c(n2)SCC3)cc1,-86*,-5%,-27,-8,0,1
O=C1NC(=O)C(c2ccccc2[N+](=O)[O-])=C1Nc1ccc(O)c(Cl)c1,-38*,u,-28,-26,-10,1
CC1(C)CC(=O)C([N+](=O)[O-])=C(NCCCO)C1,6,3%,2,-3,-4,1
CN1CCC(OC(=O)c2ccc(Br)cc2)CC1,x,x,u,-10,x,x
O=C(O)CN1C(=O)/C(=C\c2cn(CC(=O)N3CCOCC3)c3ccccc23)SC1=S,-4,3%,-20,0,-7,32*
CCCOc1ccc(F)cc1-c1cc(C(=O)NC2CCCCC2)[nH]n1,x,x,-102*,-19,x,x
CCc1ccccc1NC(=S)NC1CC2CCC(C1)N2Cc1ccc(F)cc1 (stereo not given),5,u,-90*,-20,-6,14
COc1cc2[nH]c(=S)nc(NCCCOC(C)C)c2cc1OC,0,1%,-78*,-2,3,1
Cc1cc(C)nc(N2CCC(C(=O)O)CC2)n1,-32*,0%,-3,2,4,0
Cc1ccc(C)c(Nc2cc(C(=O)NC3CCCC3)c3ccccc3n2)c1,-3,x,x,-11,4,-2
COc1ccc(NC(=O)c2oc3ccccc3c2NC(=O)Cc2coc3c(C)c(C)ccc23)cc1,-9,x,x,-5,-3,4
COc1ccccc1Cc1c(-c2ccco2)nc2c(C)cc(Br)cn12,x,x,-92*,-16,x,x
